In PubChem BioAssay AID602428 (Sanford-Burnham Center for Chemical Genomics, 2012) one finds inhibition data, which are given here for one molecule.

In all, about 2,500 compounds went through this assay and about 980 (39%) were called active.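 The calls were made as follows: active = mean inhibition at 5 µM reaching about 45% (limit read from the data); inactive = the rest.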 The full list was thinned out, with actives kept by preference.

The nature of the test: blockers of Gli reporter signaling – single concentration, luciferase luminescence, Sufu-KO-LIGHT cells, confirmation (AID 602428).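 Also: plate controls were DMSO-treated cells for no effect and wells lacking cells for full effect.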 The conditions noted are these: at 5 µM, active compounds read high.
As for `CCOc1cccc(=NC2CCCCC2)c2c(C)[nH]c(C)c12`, the inhibition (commonly the percentage by which the read-out fell short of the control) is 86.4% (active).
